Here are results for eleven molecules from paper PMC5540273 (PLoS ONE, 2017).

Among the test systems are PLK2; PLK3; PLK4; PRKCD; PRKCE; PRKCH; PRKCI; PRKCQ; PRKD1; PRKD2; PRKD3; PRKG1; PRKG2; PRKX; PRP4; QSK; RAF1; RET.
Holding throughout (conditions): concentration: 1 μM, replicates: in singlicate; n = 1
For a further test, the system named is T1, PRKR.
T1 construct: gene EIF2AK2

In another test the test system is T2, PYK2.
T2 construct: gene PTK2B
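Note: KINOMEscan kinase panel screen.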

Consider `COc1cc(Nc2ccnc3cc(-c4ccncc4)ccc23)cc(OC)c1OC.Cl` [GW494610], for which the “%Inh” value is 0% in the test on PLK2; 0% with PLK3; 0% with PLK4; 13% in the test with PRKCD; 25% in the test with PRKCE; 16% with PRKCH. Besides, the “%Inh” value in the test with PRKCI was 0%; in the test on PRKCQ it was 0%; in the test on PRKD1 it was 19%; in the test with PRKD2, 24%; with PRKD3, 6%; in the test on PRKG1, 8%. Besides, the “%Inh” value worked out at 69% with PRKG2; 0% in the test on PRKR; 0% with PRKX; 27% with PRP4; 16% in the test on PYK2; 84% in the test with QSK. Also, the figures for the “%Inh” value in the test on RAF1 and with RET were 23% and 24%, respectively.

As to `Cc1ccc(NC(=O)c2ccnc(N3CCCCC3)c2)cc1-c1ccc(C(=O)NCC2CC2)cc1` [GW775610], the “%Inh” value in the test on PLK2 was found to be 0%; with PLK3, 0%; with PLK4 it was 24%; in the test on PRKCD it was 9%; in the test on PRKCE, 9%; with PRKCH, 0%. Besides, the “%Inh” value in the test with PRKCI was 6%; in the test with PRKCQ, 2%; with PRKD1 it was 0%; in the test with PRKD2, 0%; with PRKD3, 0%; with PRKG1 it was 73%. Also, the “%Inh” value worked out at 0% in the test on PRKG2; 3% in the test on PRKR; 5% in the test with PRKX; 0% in the test with PRP4; 5% in the test on PYK2; 0% with QSK. For the same molecule, the “%Inh” value was 85% in the test on RAF1 and 5% in the test on RET.

With `COc1ccc(NC(=O)c2ccoc2)cc1-c1ccc(C(=O)NCC2CC2)cc1` [GW810437], the “%Inh” value in the test on PLK2 was 34%; in the test with PLK3, 28%; with PLK4 it was 8%; in the test on PRKCD, 9%; in the test on PRKCE it was 41%; in the test with PRKCH it was 0%. Moreover, the “%Inh” value in the test on PRKCI came to 6%; in the test with PRKCQ, 0%; in the test with PRKD1, 0%; in the test on PRKD2, 0%; with PRKD3 it was 0%; with PRKG1 it was 0%. Further, the “%Inh” value in the test on PRKG2 is 0%; with PRKR it was 0%; with PRKX it was 0%; in the test on PRP4, 0%; with PYK2, 7%; in the test with QSK, 12%. Besides, the “%Inh” value in the test with RAF1 and with RET was 0% each time.

On to `COc1ccc(C2=C(Nc3cccc(O)c3)C(=O)NC2=O)cc1` [SB-390766], for which the “%Inh” value with PLK2 came to 0%; in the test with PLK3, 0%; in the test with PLK4, 13%; in the test on PRKCD it was 0%; in the test on PRKCE, 49%; with PRKCH, 0%. The “%Inh” value amounted to 18% with PRKCI; 0% in the test with PRKCQ; 0% with PRKD1; 4% in the test with PRKD2; 0% in the test with PRKD3; 0% with PRKG1. Also, the “%Inh” value in the test on PRKG2 came out at 0%; with PRKR, 0%; in the test on PRKX, 0%; with PRP4, 49%; with PYK2 it was 0%; in the test on QSK, 12%. Also, the “%Inh” value was found to be 96.2% in the test on RAF1 and 25% in the test on RET.

On to `CC(C)c1nc(-c2cccc(NS(=O)(=O)c3c(F)cccc3F)c2)c(-c2ccnc(Nc3ccc(N4CCOCC4)nc3)n2)s1.Cl` [GSK1723980], for which the “%Inh” value in the test with PLK2 is 0%; in the test on PLK3, 0%; in the test with PLK4 it was 100%; in the test on PRKCD, 0%; in the test with PRKCE it was 0%; in the test with PRKCH, 2%. Besides, the “%Inh” value with PRKCI amounted to 20%; in the test on PRKCQ, 27%; with PRKD1 it was 93.9%; with PRKD2 it was 99.4%; with PRKD3, 100%; with PRKG1, 0%. Further, the “%Inh” value with PRKG2 is on record as 0%; in the test with PRKR it was 29%; in the test with PRKX, 7%; with PRP4 it was 0%; in the test on PYK2, 25%; in the test with QSK, 82%. Further, the “%Inh” value in the test on RAF1 amounted to 99.4%; in the test with RET it was 99.6%.

For the molecule `Cc1ccc(-c2ccc3occ(-c4ccc(S(C)=O)cc4)c3c2)nn1` (stereo not shown), the “%Inh” value in the test on PLK2 is given as 0%; in the test with PLK3, 0%; in the test on PLK4, 2%; in the test with PRKCD, 1%; with PRKCE, 0%; with PRKCH, 0%. Further, the “%Inh” value in the test on PRKCI turned out to be 0%; in the test with PRKCQ, 13%; in the test with PRKD1, 30%; with PRKD2 it was 9%; in the test on PRKD3 it was 0%; in the test on PRKG1, 14%. In addition, the “%Inh” value is recorded as 0% in the test on PRKG2; 0% in the test with PRKR; 0% in the test on PRKX; 13% in the test with PRP4; 0% in the test on PYK2; 0% in the test with QSK. Besides, the entries for the “%Inh” value in the test on RAF1 and in the test on RET were 6% and 0%, respectively.

Regarding `COc1ccc(C)c(Nc2ccnc(Nc3ccc(-c4cnc[nH]4)cc3)n2)c1.Cl` [GW784041], the “%Inh” value with PLK2 worked out at 0%; with PLK3, 0%; in the test on PLK4 it was 15%; in the test on PRKCD, 30%; in the test on PRKCE it was 12%; in the test with PRKCH, 0%. In addition, the “%Inh” value in the test on PRKCI is reported as 25%; in the test with PRKCQ it was 0%; in the test with PRKD1, 16%; in the test with PRKD2, 12%; in the test on PRKD3, 0%; with PRKG1, 0%. The “%Inh” value in the test with PRKG2 worked out at 12%; with PRKR, 0%; in the test on PRKX, 0%; in the test with PRP4, 0%; in the test with PYK2 it was 5%; in the test with QSK it was 0%. Further, the figures for the “%Inh” value in the test with RAF1 and in the test on RET were 27% and 0%, respectively.

Turning to `COC(=O)Nc1nc2cc(Oc3ccc(NC(=O)Nc4cccc(SC)c4)cc3)ccc2[nH]1.Cl` [GW697999], the “%Inh” value in the test on PLK2 amounted to 0%; with PLK3, 0%; with PLK4, 0%; in the test with PRKCD, 1%; with PRKCE, 11%; in the test with PRKCH, 4%. Also, the “%Inh” value was 0% in the test on PRKCI; 0% with PRKCQ; 3% in the test on PRKD1; 10% in the test with PRKD2; 18% with PRKD3; 1% with PRKG1. The “%Inh” value was found to be 17% in the test with PRKG2; 0% with PRKR; 24% in the test with PRKX; 28% in the test with PRP4; 0% with PYK2; 0% with QSK. In addition, the “%Inh” value with RAF1 stood at 92.6%; with RET it was 99.8%.

`Nc1ncc(-c2ccc3nccc(-c4ccncc4)c3c2)cc1S(=O)(=O)N1CCCCC1` [GSK1693850]: the “%Inh” value in the test with PLK2 amounted to 30%; in the test on PLK3, 27%; with PLK4 it was 0%; with PRKCD, 15%; in the test with PRKCE, 31%; in the test on PRKCH it was 36%. The “%Inh” value came out at 9% with PRKCI; 0% in the test with PRKCQ; 0% in the test with PRKD1; 4% in the test on PRKD2; 23% in the test with PRKD3; 7% in the test on PRKG1. Moreover, the “%Inh” value was 0% with PRKG2; 3% in the test on PRKR; 27% in the test on PRKX; 0% in the test on PRP4; 28% with PYK2; 1% with QSK. The “%Inh” value in the test with RAF1 stood at 18%; with RET it was 13%.

For `Cc1nn2c(=O)cc(N3CCO[C@H](C)C3)nc2n1Cc1cccc(Cl)c1Cl` [GSK2373693], the “%Inh” value came out at 0% with PLK2; 0% in the test on PLK3; 48% with PLK4; 0% in the test on PRKCD; 74% with PRKCE; 13% in the test with PRKCH. The “%Inh” value worked out at 24% with PRKCI; 12% in the test on PRKCQ; 14% in the test with PRKD1; 2% in the test on PRKD2; 45% with PRKD3; 4% with PRKG1. Further, the “%Inh” value worked out at 0% in the test on PRKG2; 0% in the test with PRKR; 9% with PRKX; 14% in the test on PRP4; 0% with PYK2; 0% with QSK. Besides, the “%Inh” value in the test with RAF1 was found to be 9%; in the test on RET, 69%.

With `Cc1ccc(C)c(NC(=O)Nc2ccc(C)c(-c3ccc(C(=O)Nc4ccncc4)cc3)c2)c1` [GSK1398473], the “%Inh” value came to 0% in the test with PLK2; 0% in the test with PLK3; 0% in the test with PLK4; 0% in the test with PRKCD; 4% in the test on PRKCE; 10% in the test with PRKCH. Also, the “%Inh” value in the test on PRKCI is recorded as 0%; with PRKCQ, 32%; in the test with PRKD1 it was 8%; in the test on PRKD2, 3%; in the test with PRKD3 it was 38%; in the test on PRKG1, 31%. The “%Inh” value came to 0% in the test with PRKG2; 14% with PRKR; 20% in the test with PRKX; 0% in the test on PRP4; 0% in the test on PYK2; 8% with QSK. For the same molecule, the “%Inh” value in the test with RAF1 worked out at 89%; in the test with RET it was 23%.
